According to PubChem BioAssay (NCI):
Compounds without any hit were thinned out: in the full panel of roughly 79,000, 15% have a hit. Activity calls are given as the source filed them. Cut-off read from the data, not from the text of the source: active = growth inhibition above about 70%; inactive = the rest.

Tests used:
[1] = NCI Yeast Anticancer Drug Screen. Data for the rad52 strain (AID 147);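 note: 0% = growth of vehicle-treated control cultures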; settings: S. cerevisiae rad52 mutant growth inhibition, hits give high values
In short: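 Compounds are applied to a genetically defined yeast strain lacking normal DNA damage repair, and inhibition of growth is expressed relative to cultures given vehicle only.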

[2] = NCI Yeast Anticancer Drug Screen. Data for the wt1 strain (AID 149);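 note: 0% = growth of vehicle-treated wt1 cultures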; settings: S. cerevisiae wt1 strain (SPY 50644) growth inhibition, hits give high values
In short: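 wt1 strain grown with compound or vehicle; inhibition taken from the growth difference.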

[3] = NCI Yeast Anticancer Drug Screen. Data for the rad50EPP+ strain (AID 151);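 note: 0% = growth of vehicle-treated control cultures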; settings: S. cerevisiae rad50 mutant strain, hits give high values
In short: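 Compounds were applied to the rad50EPP+ yeast strain, which bears a defined DNA repair alteration, and growth inhibition was determined relative to vehicle-treated cultures.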

[4] = NCI Yeast Anticancer Drug Screen. Data for the mgt1 strain (AID 153); settings: S. cerevisiae mgt1 mutant growth inhibition, hits give high values
In short: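 Strain: mgt1 yeast, one of a set carrying defined DNA damage repair or cell cycle control alterations. Compound-treated growth compared with vehicle.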

[5] = NCI Yeast Anticancer Drug Screen. Data for the rad50 strain (AID 155);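 note: 0% = growth of vehicle-only cultures of the same strain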; settings: S. cerevisiae rad50 strain growth inhibition, hits give high values
In short: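 DNA repair mutant yeast, compound exposure, growth read-out; inhibition is taken relative to vehicle.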

[6] = NCI Yeast Anticancer Drug Screen. Data for the mec2-1 strain (AID 157); settings: S. cerevisiae mec2-1 strain, hits give high values
In short: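 Strain: mec2-1 (DNA repair/cell cycle alteration). Compound exposure, then growth measured; inhibition expressed relative to vehicle.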

[7] = NCI Yeast Anticancer Drug Screen. Data for the rad14 strain (AID 159);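 note: 0% = growth of vehicle-treated control cultures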; settings: S. cerevisiae rad14 strain growth inhibition, hits give high values
In short: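 DNA repair-defective yeast, compound-exposed; % growth inhibition derived by comparison with vehicle-treated controls.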

[8] = NCI Yeast Anticancer Drug Screen. Data for the sgs1 mgt1 strain (AID 161);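 note: 0% = growth of cultures given vehicle only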; settings: S. cerevisiae sgs1 mgt1 strain, hits give high values
In short: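 Read-out: growth inhibition vs vehicle controls. Cells: mutant yeast strain deficient in DNA damage repair.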

[9] = NCI Yeast Anticancer Drug Screen. Data for the CLN2oe strain (AID 163);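 note: 0% = growth of vehicle-only control cultures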; settings: S. cerevisiae CLN2oe strain, hits give high values
In short: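 Growth of a genetically modified yeast strain is measured after compound exposure and compared with cultures given vehicle alone.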

[10] = NCI Yeast Anticancer Drug Screen. Data for the cln2 rad14 strain (AID 165);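 note: 0% = growth equal to vehicle treated cultures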; settings: S. cerevisiae cln2 rad14 strain, hits give high values
In short: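 Compounds are applied to the cln2 rad14 yeast strain, and growth is then compared with that of vehicle-treated cultures to give inhibition.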

[11] = NCI Yeast Anticancer Drug Screen. Data for the bub3 strain (AID 167); settings: S. cerevisiae bub3 mutant strain, hits give high values
In short: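 In this screen, a yeast mutant lacking normal mitotic checkpoint function is challenged with compound. Relative growth versus vehicle gives the inhibition value.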

[12] = NCI Yeast Anticancer Drug Screen. Data for the wt2 strain (AID 169);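 note: 0% = growth of vehicle-treated yeast cultures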; settings: S. cerevisiae wt2 strain growth inhibition, hits give high values
In short: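 This strain belongs to a panel of yeast strains with defined genetic alterations in DNA damage repair or cell cycle control. Compounds are applied, and growth inhibition is measured against vehicle-treated cultures.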

[13] = NCI Yeast Anticancer Drug Screen. Data for the mlh1 strain (AID 171);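 note: 0% = growth of vehicle-treated control cultures of the same strain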; settings: S. cerevisiae mlh1 strain growth inhibition, hits give high values
In short: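 Growth of the mutant yeast strain after compound exposure, expressed as inhibition relative to vehicle-only controls.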

[14] = NCI Yeast Anticancer Drug Screen. Data for the sgs1 strain (AID 173);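 note: 0% = growth of vehicle-only control cultures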; settings: S. cerevisiae sgs1 mutant, hits give high values
In short: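 Growth of a yeast strain bearing a defined genetic alteration is measured after compound treatment. Inhibition is expressed relative to vehicle-only controls.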

[15] = NCI Yeast Anticancer Drug Screen. Data for the mlh1 rad18 strain (AID 175); settings: S. cerevisiae mlh1 rad18 strain growth inhibition, hits give high values
In short: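 Read-out is yeast growth inhibition, calculated against vehicle-only controls. The compound was applied to a strain engineered with DNA damage repair alterations.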

[16] = NCI Yeast Anticancer Drug Screen. Data for the rad18 strain (AID 177); settings: S. cerevisiae rad18 mutant growth inhibition, hits give high values
In short: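 Growth of the mutant yeast strain after compound exposure, normalised to vehicle-only cultures.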

[17] = at 5.0 µM (retest, dose inferred, filed as 0.5)
[18] = at 50.0 µM (retest, dose inferred, filed as 5.0)

Measured: growth inhibition

NC(=S)NC(=S)Nc1ccccc1
inactive: [1]; at 1.2 µM -7% | [1]; at 3.7 µM -4% | [1]; at 11.0 µM -3% | [1]; at 33.0 µM 1% | [1]; at 100.0 µM 23% | [2]; at 1.2 µM -6% | [2]; at 3.7 µM -5% | [2]; at 11.0 µM -6% | [2]; at 33.0 µM 0% | [2]; at 100.0 µM 16% | [3]; at 1.2 µM -6% | [3]; at 3.7 µM -10% | [3]; at 11.0 µM -12% | [3]; at 33.0 µM -12% | [3]; at 100.0 µM -10% | [4]; at 1.2 µM -6% | [4]; at 3.7 µM -3% | [4]; at 11.0 µM 2% | [4]; at 33.0 µM 16% | [5]; at 1.2 µM 0% | [5]; at 3.7 µM -47% | [5]; [17] -1% | [5]; at 11.0 µM 18% | [5]; at 33.0 µM 5% | [5]; [18] 2% | [5]; at 50.0 µM 23.5% | [6]; at 1.2 µM -4% | [6]; at 3.7 µM -2% | [6]; [17] -2% | [6]; at 11.0 µM 2% | [6]; at 33.0 µM 8% | [6]; [18] 10% | [6]; at 50.0 µM 38.5% | [6]; at 100.0 µM 62% | [7]; at 1.2 µM -6% | [7]; at 3.7 µM -3% | [7]; at 11.0 µM 0% | [7]; at 33.0 µM 8% | [8]; [17] -3% | [8]; [18] 49% | [9]; at 1.2 µM -19% | [9]; at 3.7 µM -22% | [9]; at 11.0 µM -16% | [9]; at 33.0 µM -18% | [9]; at 100.0 µM -13% | [10]; [17] -25% | [10]; [18] 8% | [10]; at 50.0 µM 68.7% | [11]; at 1.2 µM -11% | [11]; at 3.7 µM -13% | [11]; [17] -13% | [11]; at 11.0 µM -14% | [11]; at 33.0 µM -8% | [11]; [18] 18% | [11]; at 50.0 µM 34.6% | [11]; at 100.0 µM 34% | [12]; at 1.2 µM -5% | [12]; at 3.7 µM 6% | [12]; at 11.0 µM -1% | [12]; at 33.0 µM 1% | [12]; at 100.0 µM 42% | [13]; at 1.2 µM -3% | [13]; at 3.7 µM 0% | [13]; at 11.0 µM 4% | [13]; at 33.0 µM 17% | [14]; at 1.2 µM 2% | [14]; at 3.7 µM 9% | [14]; at 11.0 µM 24% | [14]; at 33.0 µM 44% | [15]; [17] -1% | [15]; [18] 31%
active: [4]; at 100.0 µM 80% | [5]; at 100.0 µM 79% | [7]; at 100.0 µM 93% | [8]; at 50.0 µM 82.5% | [13]; at 100.0 µM 85% | [14]; at 100.0 µM 95% | [15]; at 50.0 µM 77%

CCC(C)(C)c1ccc(Oc2cccc(C(=O)O)c2)cc1
inactive: [1]; at 1.2 µM -2% | [1]; at 3.7 µM -1% | [1]; at 11.0 µM 17% | [1]; at 33.0 µM 59% | [1]; at 100.0 µM 68% | [2]; at 1.2 µM -1% | [2]; at 3.7 µM -3% | [2]; at 11.0 µM 12% | [2]; at 33.0 µM 49% | [2]; at 100.0 µM 59% | [3]; at 1.2 µM 8% | [3]; at 3.7 µM 18% | [3]; at 11.0 µM 25% | [3]; at 33.0 µM 42% | [3]; at 100.0 µM 56% | [4]; at 1.2 µM -4% | [4]; at 3.7 µM -6% | [4]; at 11.0 µM 2% | [4]; at 33.0 µM 52% | [5]; at 1.2 µM 2% | [5]; at 3.7 µM -1% | [5]; [17] -2% | [5]; at 11.0 µM 25% | [5]; at 33.0 µM 55% | [5]; [18] 44% | [6]; at 1.2 µM -1% | [6]; at 3.7 µM 2% | [6]; [17] 19% | [6]; at 11.0 µM 25% | [6]; [18] 48% | [7]; at 1.2 µM -6% | [7]; at 3.7 µM -14% | [7]; at 11.0 µM 2% | [7]; at 33.0 µM 54% | [8]; [17] -1% | [8]; [18] 9% | [8]; at 50.0 µM 58.2% | [9]; at 1.2 µM -4% | [9]; at 3.7 µM -4% | [9]; at 11.0 µM 24% | [10]; [17] -27% | [10]; [18] 30% | [11]; at 1.2 µM -8% | [11]; at 3.7 µM -2% | [11]; [17] -17% | [11]; at 11.0 µM 23% | [11]; at 33.0 µM 68% | [11]; [18] 32% | [12]; at 1.2 µM -4% | [12]; at 3.7 µM -4% | [12]; at 11.0 µM 7% | [12]; at 33.0 µM 46% | [12]; at 100.0 µM 62% | [13]; at 1.2 µM 1% | [13]; at 3.7 µM -1% | [13]; at 11.0 µM 14% | [13]; at 33.0 µM 31% | [14]; at 1.2 µM 6% | [14]; at 3.7 µM 10% | [14]; at 11.0 µM 28% | [14]; at 33.0 µM 54% | [14]; at 100.0 µM 68% | [15]; [17] 10% | [15]; [18] 36% | [16]; at 1.2 µM 8% | [16]; at 3.7 µM 3% | [16]; at 11.0 µM 17% | [16]; at 33.0 µM 49% | [16]; at 100.0 µM 69%
active: [4]; at 100.0 µM 92% | [5]; at 50.0 µM 72.1% | [5]; at 100.0 µM 71% | [6]; at 33.0 µM 70% | [6]; at 50.0 µM 78.8% | [6]; at 100.0 µM 96% | [7]; at 100.0 µM 72% | [9]; at 33.0 µM 84% | [9]; at 100.0 µM 84% | [10]; at 50.0 µM 88% | [11]; at 50.0 µM 71.8% | [11]; at 100.0 µM 84% | [13]; at 100.0 µM 96% | [15]; at 50.0 µM 86.7%
